± gives the standard deviation of the averaged measurements.
Key:
[1] = test system: IL-6-GFP PC-9GR; assay: cell viability (CCK-8 OD) relative to DMSO control (fraction of control); higher = more viable cells; settings: compound concentration: 10 uM; treatment time: 48 h
Outline: (§1)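 Compounds from a purchased library of 510 were each tested at a final 10 μM for 48 h on PC-9 and PC-9GR lung cancer cells plated at 3000 cells/well in 96-well plates. These cells overexpressed IL-6-GFP from a lentiviral construct. Viability came from CCK-8 absorbance, given as the optical density of each well over that of the vehicle control well, across independent replicates numbering two.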

[2] = test system: IL-6-GFP PC-9; assay: as above; settings: compound concentration: 10 uM; treatment time: 48 h
Outline: as §1

Cc1cc(C(C)(C)C)cc(C)c1CC1=NCCN1 [Xylometazoline]
cell viability [1]: 0.674 ± 0.26
cell viability [2]: 1.08 ± 0.14

COc1cc(C2c3cc4c(cc3C(OC3OC5COC(C)OC5C(O)C3O)C3COC(=O)C23)OCO4)cc(OC)c1O (stereo not given) [Etoposide]
cell viability [1]: 0.779 ± 0.033
cell viability [2]: 0.537 ± 0.17

CC(Nc1ncnc2[nH]cnc12)c1cc2cccc(Cl)c2c(=O)n1-c1ccccc1 (stereo not given) [Duvelisib (IPI-145, INK1197)]
cell viability [1]: 1.42 ± 0.39
cell viability [2]: 1.1 ± 0.12

CC1=NN(c2ccc(C)c(C)c2)C(=O)/C1=N\Nc1cccc(-c2cccc(C(=O)O)c2)c1O.NCCO.NCCO [Eltrombopag Olamine]
cell viability [1]: 1.23 ± 0.034
cell viability [2]: 0.966 ± 0.02

CNC(=O)c1ccc(N2C(=S)N(c3ccc(C#N)c(C(F)(F)F)c3)C(=O)C2(C)C)cc1F [Enzalutamide (MDV3100)]
cell viability [1]: 1.04 ± 0.077
cell viability [2]: 0.808 ± 0.099

CN1C(C(=O)Nc2ccccn2)=C(O)c2sccc2S1(=O)=O [Tenoxicam]
cell viability [1]: 1.16 ± 0.15
cell viability [2]: 1.21 ± 0.1

COc1nc(N)nc2c1ncn2C1OC(CO)C(O)C1O (stereo not given) [Nelarabine]
cell viability [1]: 1.12 ± 0.017
cell viability [2]: 0.758 ± 0.029

COC(=O)NC(C(=O)N1CCCC1c1ncc(-c2ccc(-c3ccc(-c4cnc(C5CCCN5C(=O)C(NC(=O)OC)C(C)C)[nH]4)cc3)cc2)[nH]1)C(C)C (stereo not given)
cell viability [1]: 1.41 ± 0.14
cell viability [2]: 1.18 ± 0.11

C=C1CCC2C(C)(CO)C(O)CCC2(C)C1C/C=C1\C=COC1=O (stereo not given) [Dehydroandrographolide]
cell viability [1]: 1.17 ± 0.35
cell viability [2]: 1.24 ± 0.12

CC(C)Cc1ccc(C(C)C(=O)OCc2ccccn2)cc1 (stereo not given) [Ibuprofen piconol]
cell viability [1]: 1.43 ± 0.54
cell viability [2]: 1.17 ± 0.096

— the supplement of paper PMC8866396
